Cycloheximide cs: counter-screen for Shiga toxin inhibitors: cycloheximide protein synthesis inhibition; cell reporter, cycloheximide protein synthesis inhibition counterscreen; max response, %; 300,000 tested, 12% active; in the data active means max response mostly above about 13%, no sharp cut-off; inactive means mostly below about 14%; further: read at 38.3 µM for the half of the compounds with a filed dose; 0% is about no effect
Shiga toxin inh: inhibitors of Shiga toxin in Vero cells. Vero cells, Shiga toxin protein synthesis inhibition reporter. inhibition, % at 38.7 µM. 290,000 tested, 9.2% active; in the data active means inhibition mostly above about 28%, no sharp cut-off; inactive means mostly below about 43%; further: 0% is about no effect
HCMV antiviral: inhibitors of human cytomegalovirus | HFF cells, HCMV-luciferase reporter, 72 h; active compounds read low | activity change, negative = inhibition, % at 57.5 µM | 410,000 tested, 4.5% active | AID 1259415; in the data active means activity change below about -60%; inconclusive means no clear call, values can overlap the other calls; inactive means above about -39%; further: on the % scale 0 is the no-effect control and ±100 the full control effect
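HFF cells seeded 16 h at 37C, treated with compounds, infected with luciferase-reporter HCMV at MOI 1 PFU/cell; luciferase read at 72 h post infection, normalized to buffer-only and Salinomycin controls.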
Pf growth 48h: P. falciparum growth inhibition at 48 hours (one generation). P. falciparum luciferase growth in erythrocytes, 48 h. Potency, µM (doses to about 28.7 µM), inactives show at the highest dose activity change, negative = inhibition, most hits filed as inhibitors. 310,000 tested, 5.9% active. AID 504832; further: potency means the concentration at half of the fitted maximal effect; on the % scale 0 is the no-effect control and ±100 the full control effect
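Cell-based growth assay: transgenic P. falciparum expressing firefly luciferase, cultured in red cells within RPMI 1640 containing 0.5% w/v Albumax, 24 mM bicarbonate and gentamycin. A drop in luciferase activity indicates inhibition.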
Pf growth 96h: inhibits malaria parasite growth, 96 h; 320,000 tested, 6.9% active; Potency, µM (series often up to 28.7 µM), for inactives: top-dose activity change, negative = inhibition, actives largely listed as inhibitors; AID 504834; P. falciparum luciferase reporter growth, 96 h; further: potency means the concentration at half of the fitted maximal effect; on the % scale 0 is the no-effect control and ±100 the full control effect
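Erythrocytes infected with luciferase-expressing P. falciparum were dispensed at 2% hematocrit and 0.05% parasitemia (final), then incubated with compounds 96 hours at 37 C in 5% CO2. Luminescence after detection reagent addition reported growth.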
* = called active by the depositor; [ ] = remark or other dose. The list is not random: actives were taken first. Their share in the collection is about 20%. Unless noted, the call rests on the fitted dose curve; in most records, active means well fitted inhibition curve with a large enough effect; inconclusive means small, poorly fitted or top-dose-only effect, or another doubt; inactive means no such curve, though single readings can be large or run the other way.

`Cc1ccccc1C(=O)NCCOc1ccccc1Cl` gave Cycloheximide cs 36*, HCMV antiviral 137, Pf growth 48h 233% and Pf growth 96h -23%.
`CCOc1ccc2[nH]c3c(NCCOC)ncnc3c2c1` gave Cycloheximide cs 29*, Shiga toxin inh 67*, HCMV antiviral 27, Pf growth 48h 5% and Pf growth 96h inconclusive.
For O=C(CN1C(=O)CCc2cc(Br)ccc21)Nc1ccc(OC(F)(F)F)cc1 the results were HCMV antiviral 11.
Screening O=C(CC1N=C2c3ccccc3N=C(SCc3ccccc3Cl)N2C1=O)NCCc1ccccc1 (stereo not given) returned HCMV antiviral -17.
CCOc1ccc(NS(=O)(=O)c2ccc3[nH]cc(C(=O)N4CCCC4)c(=O)c3c2)cc1 was read as HCMV antiviral 5.
Screening CC(C)(C)OC(=O)NCCCCCNC(=O)c1[nH]cnc1C(=O)Nc1ccon1 returned HCMV antiviral 42, Pf growth 48h inconclusive and Pf growth 96h 5.2µM*.
For O=C(c1cnn(C(=O)COc2ccc(Cl)cc2)c1)c1ccccc1O the results were Cycloheximide cs -2, Shiga toxin inh 2, HCMV antiviral inconclusive, Pf growth 48h 18% and Pf growth 96h 21%.
`COc1cccc(CCNCc2cccc(C(F)(F)F)c2)c1` gave Cycloheximide cs 2, Shiga toxin inh -23, HCMV antiviral -15, Pf growth 48h -20% and Pf growth 96h 42%[1.15 µM].
`Cc1ccc(S(=O)(=O)Nc2cc3c4c(c2)CC(=O)N4CCC3)cc1` gave HCMV antiviral 18, Pf growth 48h -17% and Pf growth 96h -9%.
`CSC1=NSC2=NC(=O)/C(=C\c3ccc(OC(=O)c4ccco4)cc3)C(=N)N12` gave Cycloheximide cs 19*, Shiga toxin inh 34*, HCMV antiviral 35, Pf growth 48h 37% and Pf growth 96h -24%.
`Cc1ccc(-c2ccc(C3C(C#N)=C(N)Oc4n[nH]c(C)c43)o2)cc1` (stereo not given) gave Cycloheximide cs 32*, Shiga toxin inh 50*, HCMV antiviral 3, Pf growth 48h inconclusive and Pf growth 96h -20%.
For CCN(CC)S(=O)(=O)c1ccc2c(c1)N(CC(=O)Nc1ccccc1F)C(=O)C1CCCN21 (stereo not given) the results were HCMV antiviral -14.
Screening Cc1cccc(NC(=O)c2cccnc2)c1 returned Cycloheximide cs 9, Shiga toxin inh 13, HCMV antiviral 70, Pf growth 48h 74% and Pf growth 96h -10%.
C[N+]12CCC(CC1)C(C(O)(c1cccc(Cl)c1)c1cccc(Cl)c1)C2 (stereo not given) was read as Cycloheximide cs 0, Shiga toxin inh 16, HCMV antiviral -17, Pf growth 48h 13µM* and Pf growth 96h 2.9µM*.
CC(C)(C)c1ccc(NC(=O)c2ccsc2)cc1 was read as Cycloheximide cs 28*, Shiga toxin inh 45*, HCMV antiviral -20, Pf growth 48h inconclusive and Pf growth 96h -22%.
O=C(CSc1nc2ccccc2[nH]1)Nc1ccc(N2CCOCC2)cc1 was read as Cycloheximide cs 16*, Shiga toxin inh 30*, HCMV antiviral -5, Pf growth 48h inconclusive and Pf growth 96h inconclusive.
`CC(NCc1ccc(Cl)cc1Cl)C(O)c1ccccc1` (stereo not given) gave Cycloheximide cs 21, Shiga toxin inh 43, HCMV antiviral 51, Pf growth 48h 1µM* and Pf growth 96h 1.5µM*.
For O=C(O)C1CCC(CNS(=O)(=O)c2ccc(Cl)cc2)CC1 (stereo not given) the results were Cycloheximide cs -2, Shiga toxin inh -8, HCMV antiviral 36, Pf growth 48h 30% and Pf growth 96h 1%.
Screening O=C(Nc1ccc(Cl)c(C(F)(F)F)c1)C(=O)N1CCCCC1 returned Cycloheximide cs 27*, Shiga toxin inh 61, HCMV antiviral 6, Pf growth 48h 81% and Pf growth 96h inconclusive.
`Cc1ccc2oc(-c3cccc(NC(=O)c4cccc5c(Br)cccc45)c3)nc2c1` gave HCMV antiviral 18.
For COC(=O)C1=C(c2ccccc2)C[C@@H]2CC[C@H]1N2C(=O)NCc1ccc(F)cc1 the results were HCMV antiviral -12.

Screens deposited in PubChem by National Center for Advancing Translational Sciences (NCATS).
